An excerpt weighted towards active compounds, which were near 19% of everything screened.
DT40 TDP1 CPT: growth inhibition of DT40 Tdp1-/-;hTDP1 cells with camptothecin (screen for TDP1 inhibitors) | chicken DT40 Tdp1-/-;hTDP1 cells + 20 nM CPT, ATP luminescence, 48 h | Potency, µM (highest dose often 46.2 µM), for inactives: top-dose activity change, negative = growth inhibition, usual class: inhibitors | 420,000 compounds, 12% hits | AID 686979; note: potency is the fitted concentration of half-maximal effect; % is set by controls: 0 for no effect and ±100 for the full control effect; nearly all actives have a fitted effect of over 55% in size
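Cell growth measured by CellTiter-Glo luminescence after a minimum 48 h, 37 C compound exposure with 20 nM CPT in Tdp1-knockout DT40 cells stably expressing hTDP1, seeded 400/well; qHTS titration format.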
DT40 TDP1 no CPT: qHTS for Inhibitors of human tyrosyl-DNA phosphodiesterase 1 (TDP1): qHTS in cells in absence of CPT. Potency, µM (doses to about 46.2 µM), for the others: at the top dose activity change, negative = growth inhibition, hits mostly inhibitors. AID 686978, 2013. DT40 Tdp1-/- hTDP1 cells, no CPT, ATP luminescence, 48 h. 420,000 compounds, 15% hits; note: potency is the fitted concentration of half-maximal effect; % is set by controls: 0 for no effect and ±100 for the full control effect; nearly all actives have a fitted effect of over 55% in size
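A cellular qHTS used chicken DT40 cells lacking endogenous Tdp1 but carrying stably transfected human TDP1. Compounds were applied without camptothecin, and cell growth kinetics were judged by ATP-dependent luminescence after ≥48 hr.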
MCF10A rerep: inducers of DNA re-replication in MCF 10A breast cells; 350,000 compounds, 2.9% hits; Potency, µM (top dose mostly 46.1 µM), inactives show at the highest dose activity, positive = re-replication, actives largely listed as activators; MCF 10A DNA re-replication, Hoechst nuclear intensity, 48 h; note: potency is the fitted concentration of half-maximal effect; % of control where 0% means no effect; nearly all actives have a fitted effect of over 50% in size
SW480 rereplic: DNA re-replication induction in SW480 cells. Potency, µM (highest dose often 46.1 µM), for inactives: at the highest dose re-replication activation, most hits filed as activators. SW480 DNA re-replication, Hoechst DNA content imaging, 48 h. AID 624297. 340,000 compounds, 1.8% hits; note: potency is the fitted concentration of half-maximal effect; % of control where 0% means no effect; nearly all actives have a fitted effect of over 55% in size
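Image-based DNA-content assay: after two days of treatment, nuclei were labelled with the DNA dye Hoechst and imaged, and hits were compounds raising the count of nuclei showing high fluorescence intensity.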
Chronic BCR inh: blocks chronic active B-cell receptor signaling; ABC-DLBCL IkBa-CBG/CBR reporter, luminescence ratio, 4 h; Potency, µM (series often up to 46.1 µM), for the others: at the highest dose activity change, negative = inhibition, actives largely listed as inhibitors; 340,000 compounds, 0.05% hits; active = well fitted inhibition curve with a large enough effect in the signal ratio, with a control signal flat, not every such curve was filed as active; inconclusive = small, poorly fitted or top-dose-only effect, or effect the other way, or a change in a side signal; the % refers to the signal ratio;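 note: potency is the fitted concentration of half-maximal effect; plate controls were basal doxycycline-induced cells for no effect and cells given 10 µM MG132 for full effect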
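Compounds up to 46 uM were incubated four hours with TMD8 cells whose green CBG68 luciferase is fused to IkappaBalpha; red CBR luminescence normalised the signal, and concentration-effect curves were fitted to fusion, red and ratio data.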
IL1B secr inh: inflammasome signaling inhibition, IL-1 beta readout; THP-1 LPS/ATP IL-1B secretion, AlphaLISA, 16 h; stronger effect = lower value; activity change, % at 57.5 µM; 360,000 compounds, 4.7% hits; in the data active = activity change below about -50%; inconclusive = mostly about -30% to -49%; note: % is set by controls: 0 for no effect and ±100 for the full control effect
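Secreted IL-1B measured by AlphaLISA bead assay after 16 h compound exposure of THP-1 cells; compounds (final up to 57.5 uM) added 1 h before LPS (250 ng/mL) and ATP (1.25 mM) stimulation; lower signal means less secretion.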
Starred values were filed as active, the others as inactive; ? = inconclusive; / = no result given; ! = not active in a repeat; [ ] = remark or other dose. Unless noted, calls come from the whole dose curve; as a rule, active = well fitted curve in the direction sought with a large enough effect; inconclusive = small, poorly fitted or top-dose-only effect, or another doubt; inactive = no such curve, though single readings can be large; an effect the other way counts as inactive or inconclusive.

SMILES	DT40 TDP1 CPT	DT40 TDP1 no CPT	MCF10A rerep	SW480 rereplic	Chronic BCR inh	IL1B secr inh
O=[N+]([O-])/N=C1\NCCN1Cc1ccc(Cl)nc1	8.4µM*!	6.7µM*	/	/	/	/
O=C(c1cc(C(=O)NCc2ccc(Cl)cc2)c(=O)n(Cc2ccc(Cl)cc2)c1)c1cc(F)ccc1O	?	?	11%	11%	10%	-18
c1ccc(C(c2ccccc2)c2ccncc2)cc1	?	21µM*	3%	17%	/	-27
COc1ccccc1N1CCN(Cc2ccc3c(c2)OCO3)CC1	-3%	?	-2%	-10%	/	12
CC[C@@H]1CN2CCc3cc(OC)c(OC)cc3[C@@H]2C[C@@H]1C[C@H]1NCCc2cc(OC)c(OC)cc21	-74%	0.034µM*	/	/	/	/
NCCc1c(Cc2ccccc2)[nH]c2ccccc12	-23%	?	?	-3%	/	-26
O=C(NCc1ccc(Cl)cc1)C1CCCN(C(=O)c2cnn(-c3ccc(F)cc3)c2-n2cccc2)C1 (configuration not stated)	8.2µM*	5.8µM*	/	/	/	/
COc1ccc2nc(NC(=O)c3nc(S(=O)(=O)Cc4cccc(C)c4)ncc3Cl)sc2c1	1.6µM*	2.1µM*	/	/	/	/
CCCC1=Nc2cc(C(=O)NCCc3ccc(OCC)cc3)ccc2Sc2ccccc21	?	21µM*	/	/	/	/
CCn1c(=O)cc(SCC(=O)N2CCC3(CC2)OCCO3)c2ccccc21	?	?	-24%	-5%	-9%	?
COC(=O)C1=C(c2cc3ccccc3o2)C[C@@H]2CC[C@H]1N2C(=O)N1CCOCC1	3.7µM*	/	?	?	/	45
Oc1ccc2c3c1O[C@H]1c4oc5ccccc5c4C[C@@]4(O)[C@@H](C2)N(CC2CC2)CC[C@]314	?	?	22%	11%	-1%	-65*
[2H]C([2H])([2H])[C@H](N)Cc1ccccc1	3%	4%	/	/	/	/
COc1cc(/C=N/NC(=O)CN2CCCCC2)ccc1OCc1ccccc1	3%	-14%	8%	?	-5%	3
[Hg+][c]1ccccc1	0.089µM*	0.1µM*	51%	11µM*	/	/
CS(=O)(=O)c1ccc(C(=O)N2CCC(C(=O)O)(c3ccccc3)CC2)cc1	0%	-2%	-3%	-10%	1%	13
CCOC(=O)c1c(-n2c(C)cc(/C=C3\C(=O)NC(=O)N(C)C3=O)c2C)sc2c1CCCC2	?	?	?	?	3%	-73*
COCc1c(C(=O)N2CCC(c3ccccc3)CC2)cnn1-c1nccc(-c2cc(C)sc2C)n1	-11%[9.04 µM]	?	/	/	/	/
Cc1ccc(C(=O)Nc2c(C(=O)Nc3ccc(C)c(C)c3)sc3nc(C)cc(C)c23)cc1	?	18µM*	/	/	/	/
C[C@]12CCC3C(CC[C@H]4C[C@@H](O)CC[C@]34C)[C@H]1C=CC2=O (some centres not stated)	?	?	?	?	?	-24
COC(=O)C1=C(c2cccc(OCc3ccccc3)c2)C[C@@H]2CC[C@H]1N2C(=O)NCc1ccc([N+](=O)[O-])cc1	18µM*	23µM*	-1%	0%	3%	?
COC(=O)c1c2[n+](cc3cc(OC)c(OC)cc13)CCc1cc(OC)c(OC)cc1-2	18µM*	21µM*	0%	-7%	/	-8
Cc1cc(OC(=O)c2cccs2)c2c3c(c(=O)oc2c1)CCCC3	18µM*	5.2µM*	8%	16%	-8%	?
O=C(COc1ccc2ccccc2c1)N1CCN(Cc2c[nH]c3ccccc23)CC1	2.1µM*	5.2µM*	?	?	?	-23
O=C(/C=C/c1ccccc1)N1Cc2ccccc2-n2nncc2C1	-19%	?	/	/	/	23
SMILES	DT40 TDP1 CPT	DT40 TDP1 no CPT	MCF10A rerep	SW480 rereplic	Chronic BCR inh	IL1B secr inh
Cc1cc(OC(C)C(=O)NCc2ccncc2)c2c3c(c(=O)oc2c1)CCCC3 (configuration not stated)	23µM*	?	0%	-3%	5%	0
COc1ccc(C(=O)C2CCCN(Cc3cccc(C)n3)C2)c(OC)c1 (configuration not stated)	?	21µM*	-16%	-28%	-6%	37
CCCCn1c(=O)c(C(=O)NCc2ccco2)c(O)c2ccccc21	?	?	8%	?	6%	75
Cc1ccc(Cl)cc1NC(=O)N(Cc1ccc2c(c1)OCO2)C1CCN(Cc2ccccc2)CC1	?	13µM*	/	/	/	/
CNC(=O)OCc1n(C)cc[n+]1C	-19%	2%	-1%	-1%	1%	5
CS(=O)(=O)c1ccc(C(=O)C2C(=O)CCCC2=O)c([N+](=O)[O-])c1	-30%[92.5 µM]	?	/	/	/	/
O=c1[nH]c2ccccc2n1C1CCN(C(c2ccccc2OC(F)(F)F)c2nnnn2Cc2ccccc2)CC1 (configuration not stated)	10µM*	10µM*	/	/	/	-16
CSc1ccc(C(=O)C2CCCN(Cc3cccnc3)C2)cc1 (configuration not stated)	?	?	3%	-53%	-15%	-12
COc1ccc(CCNCc2ccc3c(c2)n(C)c(=O)n3C)cc1	?	-32%	/	/	/	/
N/C(=N\OC(=O)c1ccco1)c1ccc(Cl)cc1	-13%	-13%	0%	-6%	?	15
CN1CCC2(O)OCCCC2C1 (configuration not stated)	11%	-11%	0%	-2%	?	9
COc1cc2c(cc1OC)-c1c(OC)c(OC)c(CO)c3c1C(C2)N(C)CC3 (configuration not stated)	4%	-13%	/	/	/	/
CCN1/C(=C/C=C/C2=[N+](CC)c3ccccc3C2(C)C)C(C)(C)c2ccccc21	0.15µM*	0.13µM*	/	/	/	-105*
COC(=O)C1=C(c2cc3ccccc3o2)C[C@@H]2CC[C@H]1N2C(=O)NCCNC(C)=O	-21%	/	-7%	6%	/	2
CC(=O)[C@H]1CC[C@H]2[C@@H]3CC=C4C[C@@H](OS(=O)(=O)O)CC[C@]4(C)[C@H]3CC[C@]12C	17%	26%	?	12%	/	-3
CCOC(=O)c1cccc(NC(=O)c2cnc(N3CCCCC3)c3ccccc23)c1	18µM*	23µM*	/	/	/	/
